High-throughput results deposited in PubChem BioAssay by several laboratories.
In the library only some 3.1% were active in any assay of this set; here they are far more common.
MBD2 inh: blocks human MBD2 binding to methylated DNA. actives 0.31% (n = 370,000). Q9UBB5. inhibition, % at 4.4 µM. TR-FRET, MBD2 binding to methylated oligonucleotide. AID 686964; in the data active = inhibition above about 13%
Target sequence (Q9UBB5 whole entry, looked up): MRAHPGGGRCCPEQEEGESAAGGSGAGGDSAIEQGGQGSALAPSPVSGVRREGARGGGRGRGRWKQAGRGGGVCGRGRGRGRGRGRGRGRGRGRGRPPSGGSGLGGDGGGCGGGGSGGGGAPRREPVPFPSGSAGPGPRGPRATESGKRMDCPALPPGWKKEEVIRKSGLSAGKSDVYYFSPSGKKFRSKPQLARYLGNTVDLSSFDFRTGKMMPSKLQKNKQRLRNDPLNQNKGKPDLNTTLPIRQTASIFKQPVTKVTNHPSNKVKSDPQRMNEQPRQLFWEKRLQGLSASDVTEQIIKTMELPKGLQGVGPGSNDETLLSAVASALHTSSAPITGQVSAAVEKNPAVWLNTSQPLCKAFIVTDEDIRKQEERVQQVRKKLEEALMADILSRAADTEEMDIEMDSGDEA
UHRF1 MBD2 ctr: UHRF1 methyl-DNA binding inhibition; Q96T88; UHRF1 binding to methylated oligo, TR-FRET; inhibition, % at 4.4 µM; actives 0.75% (n = 370,000); in the data active = inhibition above about 21%;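 note: UHRF1 SRA domain binding a hemimethylated CpG hairpin DNA probe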
Neddylation inh: inhibitors of human cullin neddylation. AID 651699. actives 0.58% (n = 360,000). TR-FRET cullin neddylation, biochemical. calls only at 25 µM; in the data active = inhibition above about 36%
Rin1-Abl PPI inh: human Rin1-Abl interaction inhibition; P00519+Q13671; TR-FRET Rin1/Abl binding, biochemical; actives 0.4% (n = 360,000); inhibition, % at 7.35 µM; AID 588664; in the data active = inhibition above about 5%, passing the limit was not always enough
LEDGF integ inh: blocks HIV-1 LEDGF/p75-dependent DNA integration. AID 743269. inhibition, % at 3.7 µM. actives 0.64% (n = 370,000). TR-FRET IN-LEDGF/p75 DNA integration, Eu/Cy5;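 active = inhibition above the screen-wide mean plus 3 SD, cut at about 13% in these data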;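 note: signal is the Cy5 over europium emission ratio at 671 and 618 nm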
proKLK7 act: activates the human kallikrein-7 zymogen. P49862. purified proKLK7, EDANS-DABCYL substrate fluorescence; 100% is mature enzyme control, 0% vehicle. activation, % at 7 µM. actives 0.9% (n = 370,000);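 active = activation above the mean of all tested compounds plus 3 SD, computed per campaign excluding outliers beyond control limits, cut at about 13% in these data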
Target sequence (P49862 whole entry, looked up): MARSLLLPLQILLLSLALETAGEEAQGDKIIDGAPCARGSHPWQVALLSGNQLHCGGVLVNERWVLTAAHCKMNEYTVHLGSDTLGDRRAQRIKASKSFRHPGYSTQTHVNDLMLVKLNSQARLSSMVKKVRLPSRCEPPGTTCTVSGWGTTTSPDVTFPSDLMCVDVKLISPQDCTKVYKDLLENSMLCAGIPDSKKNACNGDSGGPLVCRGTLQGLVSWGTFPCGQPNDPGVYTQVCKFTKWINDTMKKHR
Neddyl inh conf: cullin neddylation inhibition, confirmation. AID 652217. shares compounds with Neddylation inh. calls only at 25 µM. actives 13% (n = 1,800). TR-FRET cullin neddylation biochemical assay; in the data active = inhibition above about 40%;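 note: neddylation substrate is the cullin 1 ring ligase complex with SKP2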
Each line names hits and unclear results; the compound was inactive in the other large screens (follow-up assays come after a bar, where shown); ! = not confirmed by another sample.

C=CCN(CC=C)S(=O)(=O)c1ccc2nsnc2c1	none
CC(C)CN1C(=O)c2ccc(NC(=O)C3CC3)cc2C1=O	Neddylation inh active | Neddyl inh conf inactive
C/C(=N\NC(=O)c1ccc(N2CCCC2=O)cc1)c1ccc(O)cc1O	Neddylation inh active | Neddyl inh conf inactive
CCOC(=O)CC[C@@H]1CC[C@]2(CCCN(Cc3cccs3)C2)O1	none (no result: Neddylation inh, Rin1-Abl PPI inh)
CCCc1c(C(=O)Nc2ccc(F)cc2C)cnn1-c1ccccc1	none
O=C(OC12CCCN(C1)/C(=C/c1ccccc1)C2)c1ccc(Cl)cc1 (stereo not drawn)	none (no result: Neddylation inh, Rin1-Abl PPI inh)
Cc1cccn2c(=O)c(C=NCc3ccccc3)c(NCCO)nc12	Neddylation inh active | Neddyl inh conf active
CCN1CCN(Cc2ccc(NC(=O)c3ccc(C)c(NC(=O)N4CCNC4=O)c3)cc2C(F)(F)F)CC1	UHRF1 MBD2 ctr 23!
COC(=O)[C@]12C[C@H](CC(=O)NCc3cccc4ccccc34)C(=O)N(Cc3cccc4ccccc34)C1=C[C@H](C1CCCC1)O[C@@H]2C	none (no result: Neddylation inh, Rin1-Abl PPI inh)
Cc1ccc(N2C(=O)c3ccccc3C2Nc2ccc(S(=O)(=O)N3CCCCC3)cc2)nc1 (stereo not drawn)	UHRF1 MBD2 ctr 77
O=C(C1CCN(S(=O)(=O)Cc2ccccc2)CC1)N1CCN(c2ncccn2)CC1	none
Cc1cc(=O)n2[nH]c(-c3ccc(F)cc3)cc2n1	none
O=C1c2ccccc2C(Nc2ccc(Cl)cn2)N1c1cccnc1 (stereo not drawn)	none
CCOC(=O)N1CCN(C(=O)c2ccc3c(c2)N(CC)CCS3)CC1	proKLK7 act 14 (not shown: Neddylation inh)
N#Cc1cccc(NC(=O)COC(=O)c2ccccc2Sc2ccccc2C#N)c1	UHRF1 MBD2 ctr 34
CCOC(=O)c1ccc(NC(=O)C(=O)NCc2ccco2)cc1	UHRF1 MBD2 ctr 24 (not shown: Neddylation inh)
COc1ccc(C(C(=O)NC2CCCC2)N(C(=O)c2ccco2)c2ccc(OC)c(OC)c2)cc1 (stereo not drawn)	none
O=c1c2c(nc3c(-c4cccc(Br)c4)c[nH]n13)CCCC2	Neddylation inh active | Neddyl inh conf inactive
CN(C)CCCNc1c2ccccc2nc2ccccc12	none
CN(C)c1ccc(/C=N/NC(=O)CCCCCNC(=O)c2ccccc2)cc1	Neddylation inh active | Neddyl inh conf active
C/C(=C\C(=S)Nc1ccccc1)Nc1cccc2ccccc12	Neddylation inh active
COc1ccc(Cc2nnc(NC(=O)C(C)C)s2)cc1	UHRF1 MBD2 ctr 30
O=C(Nc1ccc2nsnc2c1)N1CCCCC1	Neddylation inh active | Neddyl inh conf inactive
N#C/C(=C\c1c(Cl)cccc1Cl)c1nc2ccccc2[nH]1	Neddylation inh active | Neddyl inh conf active
COC(=O)[C@]12C(=O)C(C)=C(O)[C@@]1(C)C(C)=CC1[C@@]34CC[C@@H](OC(C)=O)C(C)(C)C3C(C[C@]12C)OC4=O (stereo partly drawn)	none
COc1ccc(NC(=O)C(=O)NCC2CCCN2S(=O)(=O)c2cccs2)cc1 (stereo not drawn)	none
Cc1cc(=O)n2nc(N3CCCC(C(=O)Nc4cccc(C)c4C)C3)sc2n1 (stereo not drawn)	none
CCC(=O)Nc1nc2ccccc2n1CCN1CCOCC1	none
CCN(CC)c1ccc(/C=N/NC(=O)CNC(=O)c2ccc3c(c2)OCCO3)cc1	none (not shown: Neddylation inh)
CN(C)c1ccc(/C=N/NC(=O)Cn2nnc3ccccc32)cc1	Neddylation inh active | Neddyl inh conf inactive
CCOc1cc(/C=N/NC(=O)c2cc(C3CC3)[nH]n2)ccc1O	UHRF1 MBD2 ctr 21
Cc1ccc(Cl)cc1N1CCN(S(=O)(=O)c2ccc3c(c2)NC(=O)C(C)C(=O)N3)CC1 (stereo not drawn)	UHRF1 MBD2 ctr 96
O=C1N=C(N2CCCC2C(=O)O)S/C1=C\c1ccco1 (stereo not drawn)	LEDGF integ inh 27
COc1cccc(/C=C/C(=O)OCC(=O)NCC2CCCCC2)c1OC	Neddylation inh active | Neddyl inh conf inactive
Nc1ccc(C(=O)OCC(=O)Nc2cc([N+](=O)[O-])ccc2F)cc1	UHRF1 MBD2 ctr 42
Cc1ccc(-n2nc3c(c2NC(=O)C(C)(C)C)CSC3)c(C)c1	none
COc1ccc(NC(=O)CN2CCN(CC(=O)Nc3ccc(F)cc3F)CC2)cc1	none
CN(CC(=O)Nc1cccc(F)c1)CC(=O)Nc1cccc2ccccc12	none
S=C(Nc1ccc2nsnc2c1)N1CCCCCC1	Neddylation inh active | Neddyl inh conf inactive
O=C1CCC(C(=O)N2CCCC(C(=O)c3ccc4c5c(cccc35)CC4)C2)=NN1 (stereo not drawn)	Neddylation inh active | Neddyl inh conf active
Nc1c(Cl)cc(Cl)cc1C(=O)OCC(=O)N1CCCC1=O	Neddylation inh active (no result: MBD2 inh, UHRF1 MBD2 ctr, LEDGF integ inh, proKLK7 act) | Neddyl inh conf inactive
Cc1csc2ncc(C(=O)NCCc3ccccc3)c(=O)n12	Neddylation inh active | Neddyl inh conf inactive
Cc1cc2oc(=O)cc(CN(C)Cc3ccccc3F)c2cc1Cl	none
N#Cc1c(F)cccc1N1CCOCC1	UHRF1 MBD2 ctr 53, Neddylation inh active | Neddyl inh conf inactive
C[C@H](c1ccccc1)N1C[C@@H](COCc2ccccc2)Oc2cc(N3CC[C@@H](N(C)C)C3)ccc2S1(=O)=O	none (no result: Rin1-Abl PPI inh)
COc1ccc(N2CC(C(=O)N[C@@H](C)C(=O)NCCc3ccccc3)CC2=O)cc1 (stereo partly drawn)	none
CC1(C)Cc2c(sc(NC(=O)C(=O)N3CCN(CCO)CC3)c2C(N)=O)CO1	none
CC(=O)Oc1ccc(-c2ccc(C(=O)OCC(=O)N(C)CC(=O)Nc3ccccc3Cl)cc2)cc1	Neddylation inh active | Neddyl inh conf inactive
CCCc1ccc2oc(C(=O)N3CCN(c4cnccn4)CC3)c(C)c2c1	Neddylation inh active | Neddyl inh conf inactive
Cc1ccccc1SCC(=O)Nc1cc(C(F)(F)F)ccc1N1CCOCC1	none (no result: MBD2 inh, UHRF1 MBD2 ctr, LEDGF integ inh, proKLK7 act)
COc1ccc(CCN(CC(=O)NC(C)(C)C)C(=O)Cn2nnc(-c3ccc(C)o3)n2)cc1OC	none
Cc1ccc(CNC(=O)c2cc(C3CC3)nc3c2cnn3C(C)C)cc1	Neddylation inh active | Neddyl inh conf inactive
C[C@@H]1CN([C@@H](C)CO)C(=O)c2cc(Br)cnc2O[C@H]1CN(C)C(=O)Nc1ccccc1	none
O=S1(=O)CC(N2CCN(CCO)CC2)CN1Cc1cn(Cc2ccccc2)nn1 (stereo not drawn)	none (no result: Rin1-Abl PPI inh)
c1cnc2cc(-c3ccsc3)ncc2c1	Neddylation inh active | Neddyl inh conf active
CCCCNC(=O)C[C@H]1C[C@@]2(C(=O)OC)C(=C[C@H](COCc3ccccc3)O[C@@H]2C)N(Cc2cccc3ccccc23)C1=O	none (no result: Neddylation inh, Rin1-Abl PPI inh)
O=C(COC(=O)c1cc(-c2ccc(F)cc2)nc2ccccc12)NCC1CCCO1 (stereo not drawn)	Neddylation inh active | Neddyl inh conf inactive
O=C1CCC[C@H]2Cc3nc4ccccc4cc3C[C@]23CCCN13	none (no result: Neddylation inh, Rin1-Abl PPI inh, proKLK7 act)
